# According to the supplement of paper PMC10127200:
# Structures can show the parent of a compound that is named as a salt.
# What was measured:
# Assay in all cases: Euclidean distance of Cell Painting phenotypic profile (signed KS, 77 features) to DMSO centroid (dimensionless distance); 5 or 10 uM (library dependent); higher = stronger phenotypic change vs DMSO (phenoactivity)
# Conditions in all cases: 48 h
# [1] = system: 786-O
# Method in brief: (§1)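 Stained cells were imaged confocally at 20X with 9 fields per well, after 48 h of exposure to library compounds at 10 or 5 uM (set by library; 0.1% DMSO final). The cells were five cancer lines and a healthy fibroblast line. From the images, Harmony extracted 77 features, each expressed as a signed Kolmogorov-Smirnov statistic relative to same-plate vehicle wells. Phenoactivity is measured as Euclidean distance to the median vehicle profile, using plate-position-corrected, correlation-weighted profiles averaged across replicates at the top dose.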
# [2] = system: A549
# Method in brief: as §1
# [3] = system: DU145
# Method in brief: as §1
# [4] = system: FB
# Method in brief: as §1
# [5] = system: HEPG2
# Method in brief: as §1
# [6] = system: OVCAR4
# Method in brief: as §1
Structure (SMILES),Euclidean distance [1],Euclidean distance [2],Euclidean distance [3],Euclidean distance [4],Euclidean distance [5],Euclidean distance [6]
O=C(Nc1cccc(Cl)c1)Nc1ncc(CCNc2ncnc3ccsc23)s1 [SNS-314 Mesylate],1.07,1.84,0.974,1.73,0.589,1
Cc1ccnc2c1NC(=O)c1cccnc1N2C1CC1 [Nevirapine],1.2,0.789,0.803,0.827,1.93,0.872
Cc1ccc(-c2ncc(Cl)cc2-c2ccc(S(C)(=O)=O)cc2)cn1 [Etoricoxib],0.705,0.64,0.802,1.09,0.559,0.802
CC/C(=C(\c1ccc(O)cc1)c1ccc(OCCNC)cc1)c1ccccc1 [Endoxifen HCl],4.21,3.39,2.59,3.3,4.86,3.32
COC(=O)C1=C(C)NC(C)=C(C(=O)OC)C1c1ccccc1[N+](=O)[O-] [Nifedipine],1.37,0.783,0.776,1.11,1.58,
NC[C@H]1O[C@H](O[C@H]2[C@H](O)[C@@H](O[C@H]3O[C@H](CO)[C@@H](O)[C@H](N)[C@H]3O)[C@H](N)C[C@@H]2N)[C@H](O)[C@@H](O)[C@@H]1O [Kanamycin sulfate],1.57,0.801,1.16,0.974,2.18,1.35
O=C(OC(C(F)(F)F)C(F)(F)F)N1CCN(Cc2ccc(C(F)(F)F)cc2N2CCCC2)CC1,1.62,1.13,0.875,1.46,1.27,1.66
O=C1CCc2cc(OCCCCc3nnnn3C3CCCCC3)ccc2N1 [Cilostazol],1.11,0.94,1.56,1.21,0.849,1.26
COc1ccc(Cl)cc1NC(=O)Nc1cc(C)nc2ccccc12,1.14,1.85,1.06,1.02,0.631,1.47
COc1ccc(CN2C3CC2CN(c2ccc(-c4cc(OCC(C)(C)O)cn5ncc(C#N)c45)cn2)C3)cn1 [Selpercatinib (LOXO-292. ARRY-192)],0.919,2.72,0.961,1.56,0.545,1.15
Nc1nc(N)c2nc(-c3cccc(O)c3)c(-c3cccc(O)c3)nc2n1,1.06,1.73,1,1.45,2.84,1.02
